Compounds without any hit were thinned out: in the full panel of roughly 79,000, 15% have a hit. The source made the active and inactive calls. Rule as the data show it: active = growth inhibition above about 70%; inactive = the rest.
Assays:
[1] = NCI Yeast Anticancer Drug Screen. Data for the rad52 strain (AID 147);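 also: 0% = growth of vehicle-treated control cultures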; details: S. cerevisiae rad52 mutant growth inhibition, active compounds read high
In short: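 Growth of repair-deficient yeast cells was compared between compound-treated and vehicle-treated cultures to give percent inhibition.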

[2] = NCI Yeast Anticancer Drug Screen. Data for the wt1 strain (AID 149);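 also: 0% = growth of vehicle-treated wt1 cultures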; details: S. cerevisiae wt1 strain (SPY 50644) growth inhibition, active compounds read high
In short: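 Compounds are added to wt1 yeast cultures. Growth is then measured. Inhibition is expressed relative to vehicle-treated controls.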

[3] = NCI Yeast Anticancer Drug Screen. Data for the rad50EPP+ strain (AID 151);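 also: 0% = growth of vehicle-treated control cultures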; details: S. cerevisiae rad50 mutant strain, active compounds read high
In short: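 Measured: growth inhibition of rad50EPP+ yeast. Reference: vehicle-treated controls. Screen uses strains with defined genetic alterations in DNA damage repair or cell cycle control.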

[4] = NCI Yeast Anticancer Drug Screen. Data for the mgt1 strain (AID 153); details: S. cerevisiae mgt1 mutant growth inhibition, active compounds read high
In short: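 Compounds were applied to mgt1 mutant yeast, and growth was then compared against vehicle-treated control cultures to give percent inhibition.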

[5] = NCI Yeast Anticancer Drug Screen. Data for the rad50 strain (AID 155);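 also: 0% = growth of vehicle-only cultures of the same strain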; details: S. cerevisiae rad50 strain growth inhibition, active compounds read high
In short: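 Inhibition values express reduced yeast growth in compound-treated cultures relative to vehicle-treated controls.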

[6] = NCI Yeast Anticancer Drug Screen. Data for the mec2-1 strain (AID 157); details: S. cerevisiae mec2-1 strain, active compounds read high
In short: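 Compounds were applied to mec2-1 yeast cells. Their growth was then compared with that of vehicle-treated cultures to give growth inhibition.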

[7] = NCI Yeast Anticancer Drug Screen. Data for the rad14 strain (AID 159);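 also: 0% = growth of vehicle-treated control cultures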; details: S. cerevisiae rad14 strain growth inhibition, active compounds read high
In short: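 A mutant yeast strain defective in DNA damage repair is treated with compound; inhibition of its growth is scored against untreated, vehicle-exposed cultures.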

[8] = NCI Yeast Anticancer Drug Screen. Data for the sgs1 mgt1 strain (AID 161);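 also: 0% = growth of cultures given vehicle only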; details: S. cerevisiae sgs1 mgt1 strain, active compounds read high
In short: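 Growth of a repair-deficient yeast mutant was monitored after compound treatment and expressed as inhibition relative to vehicle-treated cultures.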

[9] = NCI Yeast Anticancer Drug Screen. Data for the CLN2oe strain (AID 163);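 also: 0% = growth of vehicle-only control cultures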; details: S. cerevisiae CLN2oe strain, active compounds read high
In short: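 Cells of an engineered yeast line with disturbed cell-cycle regulation are treated with compound. Inhibition of growth is then calculated relative to the vehicle-treated reference.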

[10] = NCI Yeast Anticancer Drug Screen. Data for the cln2 rad14 strain (AID 165);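 also: 0% = growth equal to vehicle treated cultures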; details: S. cerevisiae cln2 rad14 strain, active compounds read high
In short: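 Strain: cln2 rad14 yeast, altered in cell cycle control and DNA damage repair. Read-out: growth inhibition vs vehicle.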

[11] = NCI Yeast Anticancer Drug Screen. Data for the bub3 strain (AID 167); details: S. cerevisiae bub3 mutant strain, active compounds read high
In short: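 Steps: expose the mutant yeast strain to compound; grow alongside vehicle-treated cultures; measure growth; express inhibition against the vehicle cultures.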

[12] = NCI Yeast Anticancer Drug Screen. Data for the wt2 strain (AID 169);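 also: 0% = growth of vehicle-treated yeast cultures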; details: S. cerevisiae wt2 strain growth inhibition, active compounds read high
In short: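 Growth of compound-treated yeast is measured and expressed as inhibition relative to vehicle-only controls.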

[13] = NCI Yeast Anticancer Drug Screen. Data for the mlh1 strain (AID 171);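 also: 0% = growth of vehicle-treated control cultures of the same strain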; details: S. cerevisiae mlh1 strain growth inhibition, active compounds read high
In short: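 Test agents were incubated with yeast bearing a defined DNA damage repair or cell cycle control alteration; values are growth inhibition normalised to vehicle-treated cultures.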

[14] = NCI Yeast Anticancer Drug Screen. Data for the sgs1 strain (AID 173);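 also: 0% = growth of vehicle-only control cultures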; details: S. cerevisiae sgs1 mutant, active compounds read high
In short: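 Strain with an altered DNA repair or cell cycle pathway exposed to compound. Growth then measured. Value = inhibition versus vehicle control.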

[15] = NCI Yeast Anticancer Drug Screen. Data for the mlh1 rad18 strain (AID 175); details: S. cerevisiae mlh1 rad18 strain growth inhibition, active compounds read high
In short: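 A repair-deficient yeast strain is exposed to test compound, and growth is scored relative to vehicle-treated controls.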

[16] = NCI Yeast Anticancer Drug Screen. Data for the rad18 strain (AID 177); details: S. cerevisiae rad18 mutant growth inhibition, active compounds read high
In short: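 DNA-repair-defective yeast; compound treatment; growth inhibition scored against vehicle.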

[17] = at 5.0 µM (retest, dose inferred, filed as 0.5)
[18] = at 50.0 µM (retest, dose inferred, filed as 5.0)

Measured: growth inhibition

N#CN=Nc1cc(Cl)c(N=NC#N)cc1Cl
inactive: [1]; at 1.2 µM -27% | [1]; at 3.7 µM -19% | [1]; at 11.0 µM -18% | [1]; at 33.0 µM 2% | [1]; at 100.0 µM 68% | [2]; at 1.2 µM -6% | [2]; at 3.7 µM -5% | [2]; at 11.0 µM -6% | [2]; at 33.0 µM -3% | [2]; at 100.0 µM 47% | [3]; at 1.2 µM -4% | [3]; at 3.7 µM -3% | [3]; at 11.0 µM 6% | [3]; at 33.0 µM 31% | [4]; at 1.2 µM -10% | [4]; at 3.7 µM -6% | [4]; at 11.0 µM -6% | [4]; at 33.0 µM 28% | [5]; at 1.2 µM -15% | [5]; at 3.7 µM -8% | [5]; [17] -22% | [5]; at 11.0 µM -7% | [5]; at 33.0 µM 3% | [5]; [18] 64% | [5]; at 100.0 µM 55% | [6]; at 1.2 µM -14% | [6]; at 3.7 µM -17% | [6]; [17] 12% | [6]; at 11.0 µM -18% | [6]; at 33.0 µM -3% | [6]; at 50.0 µM 46% | [7]; at 1.2 µM 1% | [7]; at 3.7 µM 4% | [7]; at 11.0 µM 11% | [7]; at 33.0 µM 32% | [8]; [17] -5% | [8]; [18] -4% | [8]; at 50.0 µM 60.2% | [9]; at 1.2 µM -25% | [9]; at 3.7 µM -6% | [9]; at 11.0 µM -6% | [9]; at 33.0 µM -8% | [9]; at 100.0 µM 67% | [10]; [17] 33% | [10]; [18] 55% | [10]; at 50.0 µM 20.6% | [11]; at 1.2 µM -19% | [11]; at 3.7 µM 2% | [11]; [17] -1% | [11]; at 11.0 µM -7% | [11]; at 33.0 µM 25% | [11]; at 50.0 µM 43.8% | [12]; at 1.2 µM 2% | [12]; at 3.7 µM 1% | [12]; at 11.0 µM 0% | [12]; at 33.0 µM 3% | [12]; at 100.0 µM 30% | [13]; at 1.2 µM 22% | [13]; at 3.7 µM 10% | [13]; at 11.0 µM 12% | [13]; at 33.0 µM 29% | [14]; at 1.2 µM -25% | [14]; at 3.7 µM -15% | [14]; at 11.0 µM -13% | [14]; at 33.0 µM 13% | [15]; [17] -10% | [15]; at 50.0 µM 38.2% | [16]; at 1.2 µM -8% | [16]; at 3.7 µM -16% | [16]; at 11.0 µM -11% | [16]; at 33.0 µM 14%
active: [3]; at 100.0 µM 79% | [4]; at 100.0 µM 70% | [5]; at 50.0 µM 83.8% | [6]; [18] 87% | [6]; at 100.0 µM 78% | [7]; at 100.0 µM 85% | [11]; [18] 96% | [11]; at 100.0 µM 88% | [13]; at 100.0 µM 87% | [14]; at 100.0 µM 94% | [15]; [18] 98% | [16]; at 100.0 µM 82%

O=C1C=CC(=C(c2ccccc2)c2ccccc2)c2ccccc21
active: [5]; [18] 91% | [6]; [18] 89% | [8]; [18] 93% | [10]; [18] 86% | [11]; [18] 92% | [15]; [18] 92%
inactive: [1]; at 1.2 µM 6% | [1]; at 3.7 µM 3% | [1]; at 11.0 µM -4% | [1]; at 33.0 µM 4% | [1]; at 100.0 µM 0% | [2]; at 1.2 µM 0% | [2]; at 3.7 µM 1% | [2]; at 11.0 µM 1% | [2]; at 33.0 µM 2% | [2]; at 100.0 µM 4% | [3]; at 1.2 µM 9% | [3]; at 3.7 µM 7% | [3]; at 11.0 µM 2% | [3]; at 33.0 µM 15% | [3]; at 100.0 µM 8% | [4]; at 1.2 µM 0% | [4]; at 3.7 µM 0% | [4]; at 11.0 µM -1% | [4]; at 33.0 µM -1% | [4]; at 100.0 µM 2% | [5]; at 1.2 µM 7% | [5]; at 3.7 µM 7% | [5]; [17] 25% | [5]; at 11.0 µM -1% | [5]; at 33.0 µM 8% | [5]; at 50.0 µM -6.5% | [5]; at 100.0 µM 10% | [6]; at 1.2 µM 0% | [6]; at 3.7 µM -1% | [6]; [17] -1% | [6]; at 11.0 µM 1% | [6]; at 33.0 µM -1% | [6]; at 50.0 µM 15.1% | [6]; at 100.0 µM 2% | [7]; at 1.2 µM 5% | [7]; at 3.7 µM 2% | [7]; at 11.0 µM -2% | [7]; at 33.0 µM 1% | [7]; at 100.0 µM -2% | [8]; [17] 43% | [8]; at 50.0 µM 6.15% | [9]; at 1.2 µM -1% | [9]; at 3.7 µM -3% | [9]; at 11.0 µM -9% | [9]; at 33.0 µM -8% | [9]; at 100.0 µM -9% | [10]; [17] 25% | [10]; at 50.0 µM -44.3% | [11]; at 1.2 µM 0% | [11]; at 3.7 µM 1% | [11]; [17] 53% | [11]; at 11.0 µM 3% | [11]; at 33.0 µM 9% | [11]; at 50.0 µM 25.1% | [11]; at 100.0 µM 21% | [12]; at 1.2 µM -6% | [12]; at 3.7 µM -4% | [12]; at 11.0 µM 0% | [12]; at 33.0 µM -4% | [12]; at 100.0 µM -3% | [13]; at 1.2 µM 2% | [13]; at 3.7 µM 0% | [13]; at 11.0 µM -3% | [13]; at 33.0 µM 1% | [13]; at 100.0 µM 0% | [14]; at 1.2 µM -11% | [14]; at 3.7 µM -25% | [14]; at 11.0 µM -10% | [14]; at 33.0 µM 10% | [14]; at 100.0 µM 18% | [15]; [17] 69% | [15]; at 50.0 µM 13.2% | [16]; at 1.2 µM 6% | [16]; at 3.7 µM 4% | [16]; at 11.0 µM 1% | [16]; at 33.0 µM 4% | [16]; at 100.0 µM 2%

— PubChem BioAssay (NCI)
